Inconclusive results are not listed. The source made the active and inactive calls. Unless noted, calls follow the shape of the full dose curve.
Key:
[1] = Primary qHTS for inhibitors of SARS-S pseudo-typed particle cell entry (AID 1479145); details: outcome: dose series up to 57.1 µM unless noted; also: nearly all actives have a fitted effect of over 45% in size; also: potency is read from the fitted curve at half-maximal effect; as to activity change, negative = inhibition: % is scaled to controls: 0 for no effect and ±100 for the full control effect
[2] = Primary qHTS for Huh7 cytotoxicity: counterscreen for inhibitors of MERS-S pseudotyped particle cell entry (AID 1479147); details: outcome: dose series up to 57.1 µM unless noted; as to activity change, negative = cytotoxicity: % is scaled to controls: 0 for no effect and ±100 for the full control effect
[3] = Primary qHTS for inhibitors of MERS-S pseudo-typed particle cell entry (AID 1479149); details: outcome: dose series up to 57.1 µM unless noted; also: nearly all actives have a fitted effect of over 60% in size; also: potency is read from the fitted curve at half-maximal effect
[4] = Primary qHTS for Vero E6 cytotoxicity: counterscreen for inhibitors of SARS-S pseudo-typed particle cell entry (AID 1479150); details: outcome: dose series up to 57.1 µM unless noted; as to activity change, negative = cytotoxicity: % is scaled to controls: 0 for no effect and ±100 for the full control effect
[5] = Primary qHTS to identify inhibitors of SARS-CoV-2 cell entry (AID 1645846); details: SARS-CoV-2 pseudovirus cell entry assay, luminescence; activity change, negative = inhibition: at 57.1 µM (top of the series) unless noted; also: nearly all actives have a fitted effect of over 45% in size; also: potency is read from the fitted curve at half-maximal effect
In short: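 Data are normalized to wells receiving SARS-CoV-2-S pseudoparticles and those given bald particles. Entry signal was luciferase luminescence in stable hACE2 Expi293F cells, 48 hr post-infection, after 1 hr compound pretreatment.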

[6] = molecular target: Glutathione peroxidase 1 (Homo sapiens) (UniProt P07203); assay: Primary qHTS Assay for Inhibitors of Recombinant Selenoprotein Glutathione Peroxidase 1 (GPX1) (AID 1845191; active = well fitted curve in the direction sought with a large enough effect; an effect the other way counts as inactive or inconclusive; also: % is scaled to controls: 0 for no effect and ±100 for the full control effect; nearly all actives have a fitted effect of over 65% in size)
Sequence of Glutathione peroxidase 1 (Homo sapiens) (P07203 whole entry, looked up): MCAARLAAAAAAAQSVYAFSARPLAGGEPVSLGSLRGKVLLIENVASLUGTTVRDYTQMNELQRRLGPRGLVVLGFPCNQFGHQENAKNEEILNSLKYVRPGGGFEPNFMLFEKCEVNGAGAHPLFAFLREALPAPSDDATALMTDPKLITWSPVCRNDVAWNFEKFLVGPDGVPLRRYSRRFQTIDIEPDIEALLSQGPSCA
In short: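 GR-coupled readout: NADPH consumption tracked by fluorescence, ex 340/em 450 nm, at t=0 and after 15 min at RT. Final mix 10 nM GPX1, 1 mM GSH, 0.5 mM CHP, 0.5 mM NADPH, 100 nM GR, 0.01% BSA, following 30 min enzyme–compound preincubation.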

[7] = molecular target: Bile acid receptor (Homo sapiens) (UniProt Q96RI1); assay: qHTS assay for small molecule agonists of farnesoid X receptor signaling (AID 588527); details: HEK293T FXR-UAS-bla, beta-lactamase ratio, 16 h; stronger effect = higher value;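 also: 0% = vehicle basal and 100% = reference agonist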
Sequence of Bile acid receptor (Homo sapiens) (Q96RI1 whole entry, looked up): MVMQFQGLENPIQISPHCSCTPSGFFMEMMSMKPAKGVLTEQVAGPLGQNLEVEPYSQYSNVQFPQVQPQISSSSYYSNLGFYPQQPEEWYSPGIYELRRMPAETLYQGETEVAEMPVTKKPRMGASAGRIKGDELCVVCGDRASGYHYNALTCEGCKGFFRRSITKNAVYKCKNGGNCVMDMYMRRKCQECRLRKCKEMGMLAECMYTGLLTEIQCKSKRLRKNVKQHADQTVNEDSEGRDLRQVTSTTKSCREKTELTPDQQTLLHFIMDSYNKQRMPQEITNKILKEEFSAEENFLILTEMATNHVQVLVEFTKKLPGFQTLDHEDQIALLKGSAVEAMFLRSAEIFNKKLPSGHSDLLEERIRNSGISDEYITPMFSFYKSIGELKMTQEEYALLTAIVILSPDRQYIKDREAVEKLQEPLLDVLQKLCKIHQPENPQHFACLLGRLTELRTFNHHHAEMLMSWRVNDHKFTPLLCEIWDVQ
In short: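 FXR-UAS-bla HEK293T, 10% dialyzed FBS; cpds up to 92 uM titration, 16 h 37 C; CCF4 dye 2 h RT; fluorescence. Normalized to chenodeoxycholic acid 100 uM (100%) and DMSO (0%); Hill fit gives EC50, efficacy.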

[8] = Cytotoxicity counterscreen for inhibitors of SARS-CoV-2 cell entry (AID 1645845); details: outcome: dose series up to 57.1 µM unless noted; also: nearly all actives have a fitted effect of over 50% in size; as to activity change, negative = cytotoxicity: % is scaled to controls: 0 for no effect and ±100 for the full control effect
In short: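 Counterscreen run in the same HEK293-ACE2 line as the pseudotyped-particle entry assay, without particles. Viability after 48 h at 37 C was read as ATP luminescence, scaled between cell-containing and cell-free wells.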

[9] = KB-8-5-11 P-gp reporter qHTS against the NCATS DSHEA and TCM libraries (AID 1919977; active = well fitted curve in the direction sought with a large enough effect; an effect the other way counts as inactive or inconclusive; also: 0% is about no effect)
In short: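 Cells were seeded, allowed ~4 h to attach, dosed by pin tool (substance titrations), incubated ~72 h at 37C, then lysed with CellTiter-Glo for 30 min at room temperature before luminescence reading.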

[10] = molecular target: Peroxisome proliferator-activated receptor delta (Homo sapiens) (UniProt Q03181); assay: qHTS assay for small molecule agonists of peroxisome proliferator-activated receptor delta signaling (AID 588534);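 also: 0% = DMSO basal wells and 100% = positive control agonist at 10 µM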
Sequence of Peroxisome proliferator-activated receptor delta (Homo sapiens) (Q03181 whole entry, looked up): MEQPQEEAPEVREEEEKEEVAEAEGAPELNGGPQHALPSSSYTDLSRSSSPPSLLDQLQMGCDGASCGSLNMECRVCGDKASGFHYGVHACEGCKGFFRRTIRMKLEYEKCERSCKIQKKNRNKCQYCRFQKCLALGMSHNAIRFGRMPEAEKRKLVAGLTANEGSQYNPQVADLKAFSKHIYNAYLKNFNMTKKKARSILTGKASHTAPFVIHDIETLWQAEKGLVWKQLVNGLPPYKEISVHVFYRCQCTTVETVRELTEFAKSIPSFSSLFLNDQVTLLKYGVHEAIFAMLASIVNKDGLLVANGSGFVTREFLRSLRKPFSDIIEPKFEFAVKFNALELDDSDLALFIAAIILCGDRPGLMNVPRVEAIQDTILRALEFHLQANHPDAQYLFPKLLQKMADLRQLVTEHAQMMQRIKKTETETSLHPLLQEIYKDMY
In short: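 EC50 and efficacy values derive from Hill fits of a concentration series in a beta-lactamase reporter cell assay. Exposure is 18 hrs at 37 C, with CCF4 fluorescence as the readout.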

[11] = qHTS Assay for Identification of Small Molecule Agonists for Hypoxia Response Element Signaling Pathway (AID 914; active = well fitted activation curve with a large enough effect in the signal ratio, with a control signal flat, not every such curve was filed as active; the % refers to the signal ratio; also: potency is read from the fitted curve at half-maximal effect); details: ME-180 (cervical carcinoma) HRE-bla reporter, beta-lactamase ratio, CoCl2, 17 h; activation: stronger effect = higher value
In short: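 Compounds in a titration series were added to ME-180 reporter cells alongside an EC50 level of CoCl2. After 17 hours, beta-lactamase activity was read as the 460nm/530nm emission ratio of CCF4, giving AC50 values.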

[12] = qHTS Assay for Identifying Gametocytocidal Compounds (AID 743244; active = well fitted curve in the direction sought with a large enough effect; an effect the other way counts as inactive or inconclusive; also: potency is read from the fitted curve at half-maximal effect); details: P. falciparum 3D7 stage III-V gametocytes, alamarBlue, 72 h
In short: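 Compounds are pinned into medium, gametocytes (stage III–V, 3D7, 20,000 cells/well) added, and plates held 72 h at 37 °C in 5% CO2. AlamarBlue follows for 24 h before fluorescence reading.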

[13] = Confirmatory qHTS for VERO E6 Cytotoxicity Assay: Counterscreen for SARS-CoV-2 CPE Assay (AID 1508605); also: % is scaled to controls: 0 for no effect and ±100 for the full control effect; nearly all actives have a fitted effect of over 60% in size
[14] = Confirmatory qHTS for activators (rescue) of SARS-CoV-2 Cytopathic Effect (CPE) (AID 1508606); also: potency is read from the fitted curve at half-maximal effect; nearly all actives have a fitted effect of over 70% in size
[15] = Confirmatory qHTS to identify inhibitors of SARS-CoV-2 cell entry (AID 1645844); also: potency is read from the fitted curve at half-maximal effect; nearly all actives have a fitted effect of over 45% in size
In short: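 HEK293-ACE2, overnight seeding; cpd 1 h, 37C/5% CO2; + SARS-CoV-2-S MLV PP (Wuhan-Hu-1, ΔC19); 48 h; Bright-Glo luminescence. Data normalised to S PP and bald PP wells.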

[16] = VSVG counterscreen qHTS to identify inhibitors of SARS-CoV-2 cell entry (AID 1645847); also: potency is read from the fitted curve at half-maximal effect; nearly all actives have a fitted effect of over 65% in size
In short: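 Counterscreen using VSV-G (not spike) pseudotyped MLV particles on ACE2-expressing Expi293F cells after 1 h compound preincubation; infection ran 48 h at 37 °C. Data normalized to VSV-G PP and bald-PP wells.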

COc1ccc(C(=O)Nc2ccccc2CCC2CCCCN2C)cc1 (centres undefined)
-20%: activity change, negative = inhibition [5]
inactive: Potency [1] | Potency [2] | Potency [3] | Potency [4]

C=C/C=C\CC1=C(C)[C@@H](OC(=O)[C@H]2[C@H](C=C(C)C)C2(C)C)CC1=O
inactive: Potency [1] | Potency [2] | Potency [3] | Potency [4] | Potency [6]

O=C[C@H](O)[C@@H](O)[C@H](O)[C@H](O)CO
inactive: Potency [1] | Potency [2] | Potency [3] | Potency [4] | Potency [5]

CC1=CCC(C(C)(C)O)CC1 (centres undefined)
inactive: activation [7] -1.09% | Potency [1] | Potency [2] | Potency [3] | Potency [4] | Potency [8] | Potency [9]

O=C(O)[C@H](O)[C@@H](O)[C@H](O)[C@H](O)CO
inactive: outcome [10] | Potency [1] | Potency [2] | Potency [3] | Potency [4] | Potency [5]

O=CCCCC=O
inactive: activation [7] -2.56% | outcome [10] | Potency [1] | Potency [2] | Potency [3] | Potency [4] | Potency [8]

COC(=S)NCCn1c([N+](=O)[O-])cnc1C
-22.7%: activity change, negative = inhibition [5]
inactive: Potency [1] | Potency [2] | Potency [3] | Potency [4]

CO[C@H]1/C=C\O[C@@]2(C)Oc3c(C)c(O)c4c(O)c(c5c(nc6cc(C)ccn65)c4c3C2=O)NC(=O)/C(C)=C\C=C/[C@H](C)[C@H](O)[C@@H](C)[C@@H](O)[C@@H](C)[C@H](OC(C)=O)[C@@H]1C
-25.8%: activity change, negative = inhibition [5]
inactive: Potency [1] | Potency [2] | Potency [3] | Potency [4]

C[C@@H](O)[C@H]1C(=O)N2C(C(=O)O)=C(S[C@@H]3CN[C@H](C(=O)Nc4cccc(C(=O)O)c4)C3)[C@H](C)[C@H]12
0.84%: activity change, negative = inhibition [5]
inactive: Potency [1] | Potency [2] | Potency [3] | Potency [4]

O=c1c2c(c1=O)N(CCP(=O)(O)O)CCCN2
3.47% [at 114 µM]: activity change, negative = inhibition [5]
inactive: Potency [1] | Potency [2] | Potency [3] | Potency [4]

C[C@@H]1O[C@@H](O[C@@H]2/C=C/C=C/C=C\C=C\C[C@H](C)OC(=O)/C=C/[C@H]3O[C@@H]3C[C@H](O)C[C@]3(O)C[C@@H](O)[C@@H](C(=O)O)[C@H](C2)O3)[C@H](O)[C@H](N)[C@@H]1O
-12.9% [at 11.3 µM]: activity change, negative = inhibition [5]
inactive: activity change, negative = inhibition [1] -7.42% [at 11.4 µM] | activity change, negative = cytotoxicity [2] 0.894% [at 11.4 µM] | outcome [3] inactive [at 11.4 µM] | activity change, negative = cytotoxicity [4] -4.87% [at 11.4 µM]

CC(C)CCCC(C)NC(C)C (centres undefined)
inactive: Potency [1] | Potency [2] | Potency [3] | Potency [8]
-25.3%: activity change, negative = inhibition [5]

CCOC(=O)Cc1ccc(-c2ccccc2)cc1
inactive: Potency [1] | Potency [2] | Potency [4] | Potency [8]

CNCC(=O)OCc1cccnc1N(C)C(=O)OC(C)[n+]1cnn(C[C@](O)(c2cc(F)ccc2F)[C@@H](C)c2nc(-c3ccc(C#N)cc3)cs2)c1 (some centres undefined)
inactive: Potency [1] | Potency [2] | Potency [4] | Potency [8]

CCN(CC)Cc1cc(Nc2ccnc3cc(Cl)ccc23)ccc1O
active: Potency [11] 5.01 µM | Potency [12] 11.2 µM | Potency [1] 10 µM | Potency [3] 14.1 µM | Potency [14] 5.62 µM | Potency [15] 3.83 µM | Potency [5] 11.2 µM | Potency [16] 3.04 µM
inactive: Potency [4] | Potency [13]

CN1C(CC(=O)c2ccccc2)CCCC1CC(O)c1ccccc1 (centres undefined)
inactive: Potency [1] | Potency [2] | Potency [4] | Potency [8]
active: Potency [16] 3.83 µM

COC[C@H]1C[C@@H](c2ncc(-c3ccc4c(c3)COc3cc5c(ccc6[nH]c([C@@H]7CC[C@H](C)N7C(=O)[C@@H](NC(=O)OC)C(C)C)nc65)cc3-4)[nH]2)N(C(=O)[C@H](NC(=O)OC)c2ccccc2)C1
inactive: Potency [1] | Potency [2] | Potency [4] | Potency [8]
active: Potency [15] 0.341 µM | Potency [16] 1.52 µM

From PubChem BioAssay (NCATS)
